# Screening results (PubChem BioAssay)
# An excerpt weighted towards active compounds, which were near 0.81% of everything screened.
# NR5A2 inv ag = NR5A2 inverse agonism in reporter assay; HEK293T StAR-luciferase reporter, LRH-1 transfected, 24 h; inhibition, % at 3.6 µM; 360,000 compounds, 0.13% hits; AID 602396;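 active = inhibition above the mean inhibition of all tested compounds plus 3 SD, cut at about 73% in these data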;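 also: 0% = DMSO wells and 100% = reporter-only cells lacking LRH-1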
# NCOA2 inhibitor = inhibits human steroid receptor coactivator 2. Q15596. HEK293 GAL4-SRC2 luciferase reporter, luminescence. inhibition, % at 9 µM. 370,000 compounds, 0.17% hits;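 active = inhibition above the mean inhibition of all tested compounds plus 3 SD, set per campaign, cut at about 52% in these data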;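 also: 0% = DMSO treated cells and 100% = cells given Gossypol at 36 µM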
# NCOA3 inh = inhibits human SRC3 coactivator; Q9Y6Q9; 360,000 compounds, 0.17% hits; HEK293 GAL4-SRC3 luciferase reporter, luminescence; inhibition, % at 3.6 µM; AID 588352;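 active = inhibition above a per-campaign cutoff, the mean of all compounds plus 3 SD, cut at about 60% in these data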;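 also: 0% = DMSO-treated cells and 100% = gossypol-treated cells at 36 µM; higher means less SRC3-driven luciferase light from the GAL4 reporter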
# NR2F2 inh = blocks human COUP-TFII nuclear receptor. HEK293T NGFI-A luciferase reporter, luminescence. inhibition, % at 8.6 µM. 370,000 compounds, 0.7% hits. AID 686940. P24468;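 active = inhibition above a per-plate cutoff, mean inhibition of test wells between control levels plus 3 SD, cut at about 38% in these data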;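 also: cells cotransfected with COUP-TFII expression vector driving the NGFI-A reporter; 0% = median of COUP-TF2 test wells and 100% = reporter-only cells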
# SRC1 inh = inhibits human SRC1 coactivator | AID 588354 | HEK293 GAL4-SRC1 luciferase reporter, luminescence | inhibition, % at 3.6 µM | 360,000 compounds, 0.12% hits | Q15788;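 active = inhibition above the campaign mean plus 3 SD, with each screening campaign given its own cutoff, cut at about 60% in these data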;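 also: 0% = DMSO treated cells and 100% = gossypol at 36 µM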
# Gal4-VP16 ctr = VP16 inhibition counter-screen for COUP-TFII; 2,500 compounds, 25% hits; shares compounds with NR2F2 inh; HEK293 Gal4-VP16 luciferase reporter, luminescence; inhibition, % at 8.5 µM; in the data active = inhibition above about 13%
# NR2F2 inh conf = confirmation of human COUP-TFII (NR2F2) inhibitors; shares compounds with NR2F2 inh; HEK293 NGFI-A luciferase reporter, luminescence; 2,500 compounds, 45% hits; inhibition, % at 8.5 µM;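 active = mean inhibition over three repeats above a set limit taken from the earlier primary screen, cut at about 38% in these data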;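 also: 100% = cells given the luciferase reporter alone without the COUP-TF2 vector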
# * marks the source's active call; other numbers are inactive results; · = no result given; ! = a repeat was not active.
SMILES,NR5A2 inv ag,NCOA2 inhibitor,NCOA3 inh,NR2F2 inh,SRC1 inh,Gal4-VP16 ctr,NR2F2 inh conf
COc1ccc(Cl)cc1Nc1nc(-c2sc(NC(=O)C(C)(C)C)nc2C)cs1,38,-33,61,41*,72*,-5,42*
CN(C)c1ccc(/C=C/c2cc[n+](C)cc2)cc1,6,0,31,41*,18,-15,15
O=C(O)c1ccccc1C(=O)Nc1ccc(Oc2ccc3ccccc3c2)cc1,30,47,4,66*,-4,9,7
O=C(/C=C/Nc1ccccc1Br)c1ccccn1,42,81*,59,68*,43,61*,80*
CC1Cc2ccccc2N1C(=O)CSc1nnc2n1C(C)(C)Cc1ccccc1-2 (centres undefined),12,5,-2,9,7,·,·
CCCc1c(-c2ccc(OC)cc2)ncn1CCc1ccccc1OC,·,17,·,47*,·,-8,-6
Cc1cc(N)n(Cc2ccc(Cl)cc2)n1,-2,-4,13,4,1,·,·
COc1ccc(CCC(=O)Nc2ccc(OC)c(S(=O)(=O)N3CCCCC3)c2)cc1OC,-17,14,12,18,-21,·,·
c1ccc2c(c1)OCC(CNCC1COc3ccccc3O1)O2 (centres undefined),-4,-36,-4,-13,-4,·,·
Cc1ccc(NCC(=O)Nc2cccc(F)c2)cc1S(=O)(=O)N1CCCCCC1,20,38,13,46*,11,-4,7
CCOc1ccccc1NC(=O)c1cnc2n(c1=O)CCS2,-12,19,-5,-2,11,·,·
COC(=O)[C@]12CCCCC=C1N(Cc1cccc3ccccc13)C(=O)[C@H](CC(=O)NCc1ccc(OC)c(OC)c1)C2,9,26,·,97*,·,6,58*
CCOc1ccc(CN(C)C(=O)CCc2ccc(S(=O)(=O)N3CCCCCC3)cc2)cc1,20,24,25,41*,5,1,19
Cc1ccc(NS(=O)(=O)c2ccc(C(=O)N3CCN(c4ncccn4)CC3)cc2)cc1,34,-1,23,39*,9,-2,14
CCOc1ccc2[nH]c3c(N4CCc5ccccc5C4)ncnc3c2c1,-3,-1,17,14,5,·,·
COC(=O)c1ccc(-n2c(C)cc(C(=O)CSc3ccc(NC(C)=O)cc3)c2C)cc1,8,11,22,24,-11,·,·
O=C(c1cccs1)C1CCN(c2ncnc3sccc23)CC1,·,·,·,76*,·,12,69*
CN(C)C(=O)COc1ccc2ccc(=O)oc2c1,8,-1,-8,-10,10,·,·
COc1cc(S(=O)(=O)NCc2ccncc2)ccc1Br,26,16,13,56*,5,8,44*
c1ccc(CN2CCC(Nc3ncnc4sccc34)CC2)cc1,-1,-3,15,1,17,·,·
c1ccc(CCNc2ncnc3ccccc23)cc1,-54,15,11,57*,-22,-149,29
Cc1cc(Nc2ccccc2)nc(NCc2ccccc2)n1,19,28,0,38*,10,-5,21
Oc1ccc2ccccc2c1CNn1cnnc1,2,7,16,-3,3,·,·
Cc1ccc(C(=O)Nc2ccc(C)c(S(=O)(=O)Nc3ccccc3Cl)c2)s1,11,11,20,17,4,·,·
CCCC(=O)NC(c1ccccc1)c1ccc2cccnc2c1O (centres undefined),11,34,26,9,19,·,·
SMILES,NR5A2 inv ag,NCOA2 inhibitor,NCOA3 inh,NR2F2 inh,SRC1 inh,Gal4-VP16 ctr,NR2F2 inh conf
Cn1nc(C(C)(C)C)cc1C(=O)NCc1ccc(N2CCCC2=O)cc1,35,18,38,69*,15,-1,52*
CC(=NNC(=S)Nc1ccccc1Cl)c1ccccn1,74*,28,63*,51*,66*,-12,0
CCCCCCCn1c2c(c(=N)c3c1CCC3)CCCC2,84*,33,79*,79*,44,17*,82*
N/C(=N\OC(=O)c1ccc2ccccc2c1)c1ccccn1,-1,38,-11,45*,-47,-174,-63
NC(=O)c1c(NC(=O)c2ccc(F)cc2Cl)sc2c1CCC2,-67,-6,-69,-3,-40,·,·
O=C(Nc1ccc(Oc2ccccc2)cc1)c1cnc2n(c1=O)CCS2,-2,2,-2,43*,-5,-58,38*
CN(C)Cc1nc2ccccc2c(=O)n1Cc1nc(-c2cc3ccccc3o2)cs1,-5,8,-1,14,13,·,·
Cc1c(C(C)C)c(=O)n(-c2ccc(S(=O)(=O)NCc3ccccc3)cc2)n1C,43,14,-5,63*,25,8,53*
Cc1cc(C(=O)CSc2nnc(N)s2)c(C)n1Cc1cccs1,-128,-2,-98,-22,-83,·,·
Cc1nc2sc(-c3ccccc3)nn2c(=O)c1Br,-93,-57,-76,-52,-106,·,·
CCn1nc(C(=O)NNC(=O)c2ccccc2)c2ccccc2c1=O,-7,-22,-11,-41,-17,·,·
CCOC(=O)c1cc2c(=O)n3cccc(C)c3nc2n(CC2CCCO2)c1=NC(C)=O (centres undefined),10,5,-12,73*!,8,-5,-8
COc1cc(C=Nc2c(C)cc(C)cc2C)ccc1OC(C)=O,13,-6,3,50*,2,7,6
COCCOC1CCN(C(=O)c2cc(COc3ccc(-n4cncn4)cc3)on2)CC1,7,5,13,3,-9,·,·
Cc1ccc(NS(=O)(=O)c2cn(C)c(=O)n(C)c2=O)cc1C,13,-1,5,-12,1,·,·
CSc1ccc(CN2CCN(C(=O)c3ccc([N+](=O)[O-])cc3)CC2)cc1,39,15,24,71*,10,-2,44*
Cc1c(/C(O)=C2/C(=O)C(=O)N(Cc3cccnc3)C2c2cccs2)cnn1-c1ccccc1 (centres undefined),18,-13,10,36,22,·,·
O=C(Nc1ccc2c(c1)OCCO2)C(c1cc2ccccc2o1)N1CCN(c2ccc(C(F)(F)F)cn2)CC1 (centres undefined),45,22,39,25,41,·,·
Cc1ccc(F)cc1CNC(=O)c1cc(COc2ccc3ncccc3c2)on1,-4,21,15,41*,1,6,50*
COc1ccc(NC(=O)CSc2nnc(-c3cccc(O)c3)o2)cc1,22,-11,4,-10,4,·,·
CC1C(=O)N(Cc2cccc(F)c2)c2ccccc2N1C(=O)c1ccccc1 (centres undefined),-9,-8,-1,-16,-11,·,·
